Data from PubChem BioAssay AID1159580 (chemical genetic matrix, 2015).
“And” between values parts separate entries of the source, which are not always exact repeats. Identical values can stand only once. In all, about 5,500 compounds went through this assay and about 2,000 (36%) were called active. Inconclusive results (about 18%) are left out. No stated cut-off is given here; in the data, active means normalized growth mostly below about 0.91 (no sharp cut-off); inconclusive means no clear call, values can overlap the other calls; inactive means mostly above about 0.92. Some of the results follow.

Assay: chemical genetic growth profiling, strain panel (AID 1159580);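 further: tested at 20 µM; growth read once vehicle control cultures reached saturation at 30 °C; 1 = growth at the plate median or of vehicle wells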
Settings: S. cerevisiae deletion strains, growth OD

Measured: normalized growth

N=c1nc(N2CCCCC2)cc(N)n1O
inactive: locus YAL013W, strain DEP1, stronger effect = lower value 0.981 and 0.989 | locus YAL021C, strain ccr4, stronger effect = lower value 0.989 | locus YAL026C, strain drs2, stronger effect = lower value 1 | locus YAL030W, strain snc1, stronger effect = lower value 0.984 | locus YAL040C, strain CLN3, stronger effect = lower value 1.03 | locus YBL061C, strain skt5, stronger effect = lower value 0.977 | locus YBR009C, strain hhf1, stronger effect = lower value 1 | locus YBR021W, strain FUR4, stronger effect = lower value 1.09 | locus YBR023C, strain chs3, stronger effect = lower value 0.985 | locus YBR171W, strain sec66, stronger effect = lower value 0.984 | locus YBR229C, strain ROT2, stronger effect = lower value 0.955 | locus YBR231C, strain swc5, stronger effect = lower value 1 | locus YBR279W, strain paf1, stronger effect = lower value 0.992 | locus YCL011C, strain gbp2, stronger effect = lower value 0.963 | locus YCL016C, strain dcc1, stronger effect = lower value 0.97 | locus YCL029C, strain bik1, stronger effect = lower value 0.99 | locus YCL061C, strain MRC1 (second series), stronger effect = lower value 1 | locus YCL061C, strain MRC1, stronger effect = lower value 0.991 | locus YCL069W, strain vba3, stronger effect = lower value 0.992 | locus YCR088W, strain abp1, stronger effect = lower value 0.989 | locus YDL005C, strain med2, stronger effect = lower value 0.997 | locus YDL035C, strain GPR1, stronger effect = lower value 0.98 | locus YDL040C, strain nat1, stronger effect = lower value 0.992 | locus YDL074C, strain BRE1, stronger effect = lower value 1.02 | locus YDL101C, strain DUN1, stronger effect = lower value 0.988 | locus YDL134C, strain PPH21, stronger effect = lower value 0.975 | locus YDL185W, strain tfp1, stronger effect = lower value 0.978 | locus YDL192W, strain arf1, stronger effect = lower value 0.983 | locus YDR001C, strain nth1, stronger effect = lower value 0.979 | locus YDR069C, strain doa4, stronger effect = lower value 0.996 | locus YDR101C, strain arx1, stronger effect = lower value 1.01 | locus YDR137W, strain rgp1, stronger effect = lower value 0.977 | locus YDR150W, strain NUM1, stronger effect = lower value 0.963 and 1.01 | locus YDR159W, strain sac3, stronger effect = lower value 1.04 | locus YDR162C, strain NBP2, stronger effect = lower value 0.968 | locus YDR195W, strain ref2 0.981 | locus YDR297W, strain sur2, stronger effect = lower value 0.981 | locus YDR318W, strain mcm21, stronger effect = lower value 1 | locus YDR334W, strain swr1, stronger effect = lower value 0.936 | locus YDR335W, strain msn5, stronger effect = lower value 0.979 | locus YDR363W, strain ESC2, stronger effect = lower value 0.979 | locus YDR388W, stronger effect = lower value 0.949 | locus YDR392W, strain spt3, stronger effect = lower value 0.964 | locus YDR502C, strain sam2, stronger effect = lower value 0.959 | locus YEL003W, strain gim4, stronger effect = lower value 0.992 | locus YEL037C, strain rad23, stronger effect = lower value 0.989 | locus YEL061C, strain CIN8 (second series), stronger effect = lower value 0.982 | locus YEL061C, strain CIN8, stronger effect = lower value 0.982 | locus YER002W, strain NOP16, stronger effect = lower value 1.02 | locus YER015W, strain faa2, stronger effect = lower value 0.985 | locus YER016W, strain bim1, stronger effect = lower value 0.998 | locus YER110C, stronger effect = lower value 0.955 | locus YER111C, strain swi4, stronger effect = lower value 0.987 | locus YER155C, strain BEM2 (second series), stronger effect = lower value 1.03 | locus YER155C, strain BEM2, stronger effect = lower value 1.01 | locus YER167W, strain BCK2, stronger effect = lower value 0.989 | locus YFR010W, strain ubp6, stronger effect = lower value 0.982 | locus YGL078C, strain dbp3, stronger effect = lower value 0.985 | locus YGL086W, strain mad1, stronger effect = lower value 0.961 | locus YGL167C, strain pmr1, stronger effect = lower value 0.985 | locus YGL173C, strain kem1, stronger effect = lower value 0.984 | locus YGL227W, strain vid30, stronger effect = lower value 0.996 | locus YGL240W, strain doc1, stronger effect = lower value 1 | locus YGL248W, strain PDE1, stronger effect = lower value 0.981 | locus YGL253W, strain hxk2, stronger effect = lower value 0.96 | locus YGR078C, strain PAC10, stronger effect = lower value 1 and 0.978 | locus YGR135W, strain pre9, stronger effect = lower value 0.99 | locus YGR229C, strain SMI1, stronger effect = lower value 1.01 | locus YGR252W, strain gcn5, stronger effect = lower value 0.867 | locus YHR013C, strain ard1, stronger effect = lower value 0.962 | locus YHR027C, strain rpn1, stronger effect = lower value 0.976 | locus YHR030C, strain SLT2, stronger effect = lower value 0.982 | locus YHR079C, strain IRE1 (second series), stronger effect = lower value 1 | locus YHR079C, strain IRE1, stronger effect = lower value 0.997 | locus YHR094C, strain hxt1, stronger effect = lower value 0.991 | locus YHR129C, strain ARP1, stronger effect = lower value 0.988 | locus YHR142W, strain chs7, stronger effect = lower value 0.971 | locus YHR200W, strain rpn10, stronger effect = lower value 0.993 | locus YIL066C, strain RNR3, stronger effect = lower value 0.975 | locus YIL073C, strain SPO22, stronger effect = lower value 0.94 | locus YIL125W, strain kgd1, stronger effect = lower value 0.985 | locus YIR030C, strain dcg1, stronger effect = lower value 0.982 | locus YJL092W, strain hpr5, stronger effect = lower value 0.988 | locus YJL095W, strain BCK1 (second series), stronger effect = lower value 0.986 | locus YJL095W, strain BCK1, stronger effect = lower value 1.01 and 0.985 | locus YJL115W, strain asf1, stronger effect = lower value 0.966 | locus YJL129C, strain trk1, stronger effect = lower value 1 | locus YJL134W, strain LCB3, stronger effect = lower value 0.978 | locus YJL154C, strain vps35, stronger effect = lower value 0.976 | locus YJL164C, strain tpk1, stronger effect = lower value 0.999 | locus YJL166W, strain qcr8, stronger effect = lower value 0.957 | locus YJL168C, strain set2, stronger effect = lower value 0.995 | locus YJL187C, strain SWE1 (second series), stronger effect = lower value 0.983 | locus YJL187C, strain SWE1, stronger effect = lower value 0.992 | locus YJR043C, strain POL32, stronger effect = lower value 1.02 | locus YJR066W, strain TOR1, stronger effect = lower value 0.932
